From PubChem BioAssay
Rows were chosen to be rich in hits. Some 0.99% of all compounds tested hit in one or more screens of this group.
AMA1-RON2 inh: disrupts binding of P. falciparum AMA1 to RON2. 360,000 tested, 0.2% active. AlphaScreen AMA1-biotinylated RON2 peptide binding. AID 720542. Potency, µM (doses to about 58.2 µM), without a hit: top-dose activity change, negative = inhibition, most hits filed as inhibitors;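 also: 0% = vehicle wells and -100% = peptide control; nearly all actives have a fitted effect of over 45% in size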
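AMA1 (3D7) with his tag at 25 nM final met compounds first, then biotinylated RON2 peptide at 25 nM; detection used donor plus acceptor beads, 10 µg/mL apiece, read by AlphaScreen after 30 min at room temperature.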
SARS PLpro yeast: SARS-CoV PLP inhibition in yeast; Potency, µM (highest dose often 32.9 µM), without a hit: top-dose activity, positive = growth rescue, usual class: activators; 330,000 tested, 0.19% active; S. cerevisiae expressing SARS-CoV PLpro, growth rescue; AID 485353; calls by dose curve; also: 0% is about no effect; nearly all actives have a fitted effect of over 55% in size
AmpC inh detg: AmpC beta-lactamase inhibition with detergent present | Potency, µM (doses to about 114 µM), for inactives: top-dose activity change, negative = inhibition, hits mostly inhibitors | P00811 | 370,000 tested, 0.041% active | AmpC hydrolysis of nitrocefin, absorbance 480 nm, 0.01% Triton;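 also: 0% = no-compound wells and -100% = no-enzyme wells; nearly all actives have a fitted effect of over 25% in size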
Target sequence (P00811 whole entry, looked up): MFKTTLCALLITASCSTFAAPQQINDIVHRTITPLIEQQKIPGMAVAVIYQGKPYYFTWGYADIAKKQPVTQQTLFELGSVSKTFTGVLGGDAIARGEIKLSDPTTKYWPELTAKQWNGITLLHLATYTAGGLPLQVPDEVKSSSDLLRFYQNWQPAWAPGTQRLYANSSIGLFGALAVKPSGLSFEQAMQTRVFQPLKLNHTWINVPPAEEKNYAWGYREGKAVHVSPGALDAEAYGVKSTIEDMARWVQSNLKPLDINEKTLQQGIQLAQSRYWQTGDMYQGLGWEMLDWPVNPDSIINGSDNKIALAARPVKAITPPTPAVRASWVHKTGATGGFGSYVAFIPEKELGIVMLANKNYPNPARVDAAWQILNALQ
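20 mM phosphate pH 7.0 + 0.01% (detergent screen) or 0.0001% Triton X-100; 5.3 nM AmpC reagent; cpd preinc 15 min RT; nitrocefin (800 uM stock) to start; A480 q20 s × 4 min; Activity was normalised to no-enzyme and no-compound control wells.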
AmpC no deterg: blocks E. coli AmpC beta-lactamase in detergent-free assay; P00811; AID 485341; Potency, µM (titrated, usually from 57.1 µM), for the others: at the top dose activity change, negative = inhibition, actives largely listed as inhibitors; AmpC nitrocefin hydrolysis, absorbance 480 nm, 0.0001% Triton; 330,000 tested, 0.52% active;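 also: plate controls were no compound for no effect and no enzyme for full effect; nearly all actives have a fitted effect of over 20% in size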
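AmpC (5.3 nM in the dispensed reagent) in 20 mM phosphate pH 7.0 with 0.01% (detergent screen) or 0.0001% Triton X-100 was preincubated with compounds for 15 min at room temperature. Nitrocefin was then added from an 800 uM solution, and hydrolysis was followed at 480 nm.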
NS1 inh: influenza NS1 inhibition | Potency, µM (doses to about 46.1 µM), inactives show at the highest dose activity, positive = more growth | 270,000 tested, 0.4% active | AID 2326; calls by dose curve; also: actives are rising curves; nearly all actives have a fitted effect of over 50% in size
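A cell-based growth assay was used: compounds that relieve NS1-induced slow growth of budding yeast raise OD600. Assay medium was yeast nitrogen base with ammonium sulphate and -URA supplement, pH 6.0, with 2% galactose.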
Active calls of the source: *; ? = inconclusive; . = no result given. Unless noted, calls follow the shape of the dose curve; as a rule, active = well fitted curve in the direction sought with a large enough effect; inconclusive = small, poorly fitted or top-dose-only effect, or another doubt; inactive = no such curve, though single readings can be large; an effect the other way counts as inactive or inconclusive. Potency is read from the fitted curve at half-maximal effect.

SMILES	AMA1-RON2 inh	SARS PLpro yeast	AmpC inh detg	AmpC no deterg	NS1 inh
Cc1ccc(C(=O)NNC(=O)c2cc3ccccc3cc2O)cc1	118.6%	1.4%	-14.8%	28.2µM*	1.3%
CCOC(=O)c1ccc(NC(=O)CCc2c(C)nc3nc[nH]n3c2=O)cc1	.	.	-2.8%	.	.
COc1cc(C)ccc1OCCCn1c(-c2ccc(Cl)cc2)nc2ccccc2c1=O	.	.	10.7%	.	.
COc1ccccc1NC(=O)C1=C(C)Nc2nc(SCc3ccccc3)nn2C1c1cccnc1 (stereo not given)	.	.	-0.7%	.	.
NS(=O)(=O)c1ccc(N=Nc2c(O)c(C(=O)O)cc3ccccc23)cc1	8.3%	1.4%	-10.4%	22.4µM*	-2.9%
CCc1ccc(NC(=O)N2CCN(Cc3nc4ccc(C)cc4o3)CC2)cc1	.	.	1.3%	.	.
COc1ccccc1NC(=O)c1nn(-c2ccccc2)ccc1=O	-3.0%	-6.4%	-3.3%	0.141µM*	-1.4%
Cc1ccc(Cn2cc3c(n2)-c2c(oc(C(=O)Nc4ccc(F)cc4F)c2C)CC3)cc1	.	.	0.1%	.	.
CCCc1nc(Cl)c(C#N)c2c1CCCC2	17.4%	11.9%	3.5%	-8.3%	4.6%
COc1ccc(Br)cc1/C=N/N1CCN(Cc2ccccc2Cl)CC1	8.91µM*	0.3%	?	-11.5%	-1.8%
O=C(CSc1nc2ccccc2n1CCc1ccccc1)c1ccc(O)c(O)c1	-16.8%	3.1%	2.0%	15.8µM*	9.3%
CCN(CC)c1ccc2c(Cl)cc(=O)oc2c1	157.9%	-9.3%	-0.2%	-17.2%	-51.2%
O=S(=O)(c1ccc2c(c1)CCCN2)N1CCCC1	-6.6%	6.1%	-0.4%	-15.1%	.
O=C1c2ccccc2C(=O)N1OS(=O)(=O)c1ccccc1	.	-13.8%	44.7µM*	-22.3%	21.4%
COc1ccccc1CNC(=O)c1cccn1-c1nnc(N2CCCCC2)s1	.	.	1.4%	.	.
N[C@H](Cc1ccc2oc3cc(=O)c4ccccc4c-3nc2c1)C(=O)O	.	.	.	.	2.6%
C=C[C@@H]1CN2CC[C@@H]1C[C@H]2[C@H](O)c1ccnc2ccc(OC)cc12	.	.	.	.	-15.2%
COc1ccccc1/C=C/C=N/N1CCN(Cc2ccc(Cl)cc2)CC1	?	-9.2%	-0.4%	145.4%	-48.5%
CCCOC(=O)c1c(-c2ccccc2)c(-c2ccccc2)nn(C)c1=O	.	.	16.5%	.	.
Cc1ccc2oc3c(c(=O)c2c1)C(c1cccc(O)c1)N(c1ccccn1)C3=O (stereo not given)	-8.1%	3.7%	-5.1%	3.55µM*	-120.6%
CCOC(=O)/C=C1\SCC(=O)N1CC(=O)NC(C)c1ccccc1 (stereo not given)	-2.5%	-15.8%	-4.7%	-21.5%	11.1%
COCCOCC(O)CN1CCN(c2ccc(C)cc2)CC1 (stereo not given)	14.1µM*	7.4%	4.7%	-0.8%	2.2%
CS(=O)(=O)N(CC(=O)NN=C1CCCCCC1)c1ccc(Oc2ccccc2)cc1	12.1%	-2.0%	10.2%	-21.0%	.
Fc1ccc(CSc2nncn2NC/C=C/c2ccccc2)cc1	-17.9%	-5.1%	-0.2%	7.08µM*	-3.8%
O=C(O)C[C@H]1OCC=C2CN3CC[C@]45c6ccccc6N[C@@H]4[C@H]1[C@H]2C[C@H]35	.	.	.	.	-5.8%
SMILES	AMA1-RON2 inh	SARS PLpro yeast	AmpC inh detg	AmpC no deterg	NS1 inh
Cc1cc(N(C)C)ccc1N=Nc1ccc2ncccc2c1	11.2µM*	-2.4%	-4.4%	4.2%	-7.9%
COc1ccc(CNC(=O)c2cc3cccc4c3n2CC(C)S4)cc1 (stereo not given)	.	.	25.6%	.	.
O=C(CSc1ccc(-c2ccccn2)nn1)NCc1ccc(Cl)cc1	14.1µM*	22.3%	8.7%	-21.2%	.
COc1ccc(NC(=O)CNS(=O)(=O)c2ccccc2)cc1Cl	25.9%	1.2%	-2.7%	0.631µM*	-4.1%
C#CCn1c(S(=O)(=O)Cc2ccccc2Cl)nc(-c2ccccc2)c1-c1ccccc1	-1.0%	-0.6%	2.1%	4.47µM*	-1.8%
CC(C)(C)OC(=O)NCCc1nnc(SCc2ccccc2Cl)o1	-4.3%	3.1%	-9.8%	46.3%	-62.8%
C#CCn1c(S(=O)(=O)Cc2ccc(C)cc2)nc(-c2ccccc2)c1-c1ccccc1	-19.4%	-4.7%	-9.2%	-29.7%	11.7%
CCCOc1ccccc1-n1sc2c(c1=S)-c1cc(OC)cc3c1N(C(=O)C3=O)C2(C)C	2.82µM*	-3.2%	-10.9%	-15.1%	13.9%
Cc1ccc(-c2cc(C(=O)N3CCN(S(=O)(=O)c4ccc(Br)cc4)CC3)[nH]n2)c(C)c1	.	.	6.2%	.	.
Clc1ccccc1N1CCN(Cc2c[nH]c3ccccc23)CC1	-20.0%	.	.	.	.
Cc1ccc(C)c(CNC(=O)c2ccc3c(c2)nc2n3CCC(C)C2)c1 (stereo not given)	.	.	24.1%	.	.
CCCSc1nc2sc3c(c2c(=O)n1-c1ccc(C)cc1)CCCC3	.	.	16.5%	.	.
Cc1c2cc(O)c(=O)cc-2oc2cc(O)c(O)cc12	.	?	?	?	3.4%
CCOC(=O)c1cc(OC(=O)c2cc(Cl)ccc2OC)n(-c2ccccc2)n1	.	.	19.3%	.	.
COc1ccc(-c2cc(C(=O)N3CCN(c4ccccc4)CC3)c3ccccc3n2)cc1OC	-1.7%	-0.8%	-3.4%	140.3%	24.8%
CN(C)c1ccc(/C=C/C(=O)c2ccccc2O)cc1	14.1µM*	-5.2%	6.0%	-43.1%	.
COc1ccc(OC)c2sc(NNC(=O)COc3ccccc3)nc12	87.6%	0.0%	-3.4%	-22.9%	.
O=C(NN=Cc1ccccc1OC(F)F)c1ccc(NS(=O)(=O)c2cccs2)cc1	70.0%	?	.	15.8µM*	.
COc1ccc(C(=O)N=c2sc3c(C)ccc(OC)c3n2C)cc1	-6.7%	-3.2%	?	1.12µM*	9.9%
CCOC(=O)/C=C1\SCC(=O)N1CC(=O)NC(c1ccccc1)c1ccccc1	-0.8%	3.6%	-13.6%	28.2µM*	?
CC1(C)CC(=O)C2=C(C1)Nc1[nH]c(=S)[nH]c(=O)c1C2c1ccccc1 (stereo not given)	-2.4%	-5.5%	-1.9%	-23.4%	25.4%
CCn1c(SCC(=O)c2c(N)n(C)c(=O)n(C)c2=O)nnc1-c1ccccc1	.	-12.5%	-13.5%	-11.0%	-5.8%
O=C1CC(N2CC=C(c3ccccc3)CC2)C(=O)N1c1ccc(F)cc1 (stereo not given)	1.6%	-35.0%	?	44.7µM*	-40.6%
O=C1NC(=S)S/C1=C\C=C\c1ccc([N+](=O)[O-])o1	-21.1%	-22.3%	-8.1%	11.2µM*	-104.7%
O=C(NCc1ccco1)c1ccc(Cn2c(SCc3ccc(F)cc3)nc3cccnc32)cc1	.	.	-6.0%	.	.
